# Among all 3,400 compounds or so, about 840 (25%) were called active. Another 11% or so got no clear call; they are omitted. A selection follows. Potency and affinity values are given separately. Values without a mark were called inactive.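 How the source made its calls: active means fitted half-maximal concentration of signal decrease at or below twice the sample's top tested concentration; inconclusive means flat curve between -70 and -30 percent, or poor fit; inactive means flat within 30 percent, signal rise, or potency above limit.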
# Assay: T. gondii growth inhibition with IFN-gamma, dose response, cell-based, ME49Luc, HeLa, luciferase, 72 h (AID 1259418)
# Details: T. gondii ME49Luc in IFN-y HeLa, stronger effect = lower value, -100% = high-dose IFN-γ control wells; at 19.5 µM unless noted
row,SMILES,max activity
1,CC(C)NC(=O)N1CCC2(CC1)OCCN(CCO)c1ccccc12,20.9%
2,Cc1ccc(NC(=O)Nc2ccc(-c3nc(-c4ccccc4)co3)cc2)cc1,19.9% [at 0.16 µM]
3,N#Cc1ccc(-c2ccc3c(c2)[C@H]2[C@H](CCN2C(=O)C2CCCCC2)[C@@H](CO)N3)cc1,27.2% [at 10 µM]
4,COc1ccc(-c2nc(Cn3nnc(-c4nc(-c5ccc(Cl)cc5)no4)c3C)c(C)o2)cc1,6.38%
5,CCC(C(=O)N1CCC[C@@H]1C(=O)NCCc1csc(C)n1)c1ccccc1 (some centres not stated),9.81% [at 0.35 µM]
6,COc1cc(-c2noc(-c3nnn(Cc4nc(-c5ccccc5)oc4C)c3C)n2)cc(OC)c1OC,6.25% [at 0.35 µM]
7,COc1ccc2c(c1)NC1(CCN(C(=O)c3ccc(C)c(F)c3)CC1)c1cccn1-2,5.27% [at 0.68 µM]
8,Cc1ccccc1Cn1cccc1CNS(=O)(=O)c1ccc2c(c1)CCC(=O)N2,13.6% [at 2.6 µM]
9,O=C(CCC1N=C2c3ccccc3N=C(SCc3cccc(Cl)c3)N2C1=O)NCc1ccco1 (configuration not stated),24.8% [at 5 µM]
10,O=C(CC1N=C2c3ccccc3N=C(SCc3cccc(F)c3)N2C1=O)NCc1cccs1 (configuration not stated),-23.9% [at 5 µM]
11,NC(=O)C1(N2CCCCC2)CCN(c2ncc(NC(=O)c3cccc(Cl)c3)cc2C(=O)O)CC1,5.69%
12,COc1ccc(-c2nc(N3CCc4ccccc43)c3ccccc3n2)cc1,-12.2% [at 0.35 µM]
13,CCS(=O)(=O)N1CCC(C(=O)NCCc2csc(-c3cccs3)n2)CC1,-17.6%
14,COc1ccc(-c2nc(Nc3ccc(F)cc3F)c3ccccc3n2)cc1,10.1%
15,Cc1ccc2c(c1C)-n1cccc1C1(CCN(C(=O)c3ccc(Br)cc3)CC1)N2,7.92% [at 0.16 µM]
16,COc1cc(C(=O)Nc2ccc(-c3nc(-c4ccc(C)cc4)co3)cc2)cc(OC)c1OC,54.9% [at 10 µM]
17,C[C@H]1CN([C@@H](C)CO)C(=O)c2cccc(NC(=O)c3ccc(-c4nccs4)cc3)c2O[C@@H]1CN(C)C(=O)Nc1ccc(C(F)(F)F)cc1,30.7% [at 5 µM]
18,C[C@@H]1CN([C@@H](C)CO)C(=O)c2cccc(NC(=O)NC3CCCCC3)c2O[C@H]1CN(C)Cc1ccc(C(F)(F)F)cc1,7.51%
19,CCCN(CCC)c1nc(-c2ccc(Cl)cc2)nc2ccccc12,25.7%
20,COc1ccc(-c2nc(Cn3nnc(-c4nc(-c5cccc(F)c5)no4)c3C)c(C)o2)cc1,5.24% [at 10 µM]
21,CCOc1ccccc1NC(=O)Nc1ccc(-c2nc(-c3ccc(C)cc3)co2)cc1,-10.4%
22,O=C(CC1CC1)N[C@H]1CN(C(=O)c2ccoc2)C[C@@H]2CCCO[C@H]21,19.7%
23,CCc1onc(C)c1C1CCCN1C(=O)c1cc(C(F)(F)F)nn1C (configuration not stated),5.66% [at 0.16 µM]
24,O=C(Nc1ccc(-c2nc(-c3ccccc3)co2)cc1)Nc1ccccc1Cl,29.7% [at 10 µM]

row,SMILES,max activity
1,NCCNC(=O)c1nc(-c2ccc(Br)o2)no1,8.96% [at 10 µM]
2,Cc1nc(-c2ccc(F)cc2)sc1-c1ccc(SCc2ccc(F)cc2)nn1,12.7% [at 5 µM]
3,COc1ccc(-c2nc(C)c(-c3ccc(SCc4c(F)cccc4Cl)nn3)s2)cc1,6.69% [at 0.16 µM]
4,COc1cccc(-c2nc(C)c(-c3ccc(SCc4ccc(C(F)(F)F)cc4)nn3)s2)c1,7.57% [at 0.16 µM]
5,COc1cccc(-c2nc(C)c(-c3ccc(SCc4ccc(Br)cc4)nn3)s2)c1,-17.9%
6,Cc1nc(-c2ccc(F)cc2)sc1-c1ccc(SCc2c(F)cccc2Cl)nn1,12.7% [at 0.68 µM]
7,COc1cccc(-c2nc(C)c(-c3ccc(SCc4ccc(C)cc4)nn3)s2)c1,22.3% [at 10 µM]
8,COc1ccc(-c2nc(C)c(-c3ccc(SCc4ccc(C)cc4)nn3)s2)cc1,10.6% [at 2.6 µM]
9,COc1cccc(-c2nc(C)c(-c3ccc(SCc4ccc(Cl)cc4Cl)nn3)s2)c1,-7.13% [at 1.35 µM]
10,Cc1ccc(C)c(-c2coc(-c3ccc(NC(=O)Nc4cc(F)ccc4F)cc3)n2)c1,18.4% [at 0.16 µM]
11,CCOc1cc(C(=O)Nc2ccc3c(c2)CCC(=O)N3)cc(OCC)c1OCC,7.32%
12,Cc1ccc(-c2coc(-c3ccc(NC(=O)CC(C)C)cc3)n2)cc1,33%
13,Clc1ccc(-c2nc(NCc3cccnc3)c3ccccc3n2)cc1,-32.4% [at 0.35 µM]
14,COc1ccc(-c2nc3c(s2)CN(S(=O)(=O)c2cccs2)CC3)cc1,12.1% [at 0.16 µM]
15,O=S(=O)(c1cccs1)N1CCCCN2[C@H](C1)[C@@H](c1ccc(/C=C/c3ccccc3)cc1)[C@@H]2CO,11.8% [at 10 µM]
16,COCCCN1CCc2nc(SCc3nc(-c4cccc(Cl)c4)oc3C)[nH]c(=O)c2C1,33.5% [at 0.35 µM]
17,O=C(NCC1CC1)C1CN(C(=O)c2ccoc2)CC12CCOCC2 (configuration not stated),17.9% [at 10 µM]
18,Cc1ccc(-n2ncc3c(NC4CCCCCCCCCCC4)ncnc32)c(C)c1,53.2% [at 10 µM]
19,Oc1[nH]c2ccccc2c1N=Nc1nc(Nc2ccccc2)nc(N2CCOCC2)n1,12.6% [at 10 µM]
20,CCN(CC)Cc1cn2c(n1)CN(C(=O)c1cnc(C)cn1)CC2,-25.1% [at 10 µM]
21,CCc1nc(OCC(=O)Nc2cccc(C)c2C)c2ccccc2n1,34.5%
22,COc1ccccc1CNC(=O)CCC1N=C2c3ccccc3N=C(SCc3cc(=O)n4ccccc4n3)N2C1=O (configuration not stated),-7.46% [at 0.16 µM]
23,CN1CCCN(C(=O)c2cc3c(c4ccccc4n3CC3CC3)n2S(C)(=O)=O)CC1,11.9% [at 5 µM]

# Reference: PubChem BioAssay AID1259418 (Broad Institute, 2018)
